Reference: PubChem BioAssay AID485290 (National Center for Advancing Translational Sciences (NCATS), 2010)
Where “and” joins values, the source holds several entries; their conditions need not be identical. Equal entries are not always repeated. The whole screen tested about 350,000 compounds, of which about 990 (0.28%) were called active. Inconclusive results (about 2%) are left out. Calls follow the shape of the dose curve; as a rule, active = well fitted inhibition curve with a large enough effect; inconclusive = small, poorly fitted or top-dose-only effect; inactive = no such curve, though single readings can be large or run the other way. Only a selection was taken, and actives are over-represented in it overall. More than one record can exist for a structure, and the calls need not agree.

Target: Tyrosyl-DNA phosphodiesterase 1 (Homo sapiens) (UniProt Q9NUW8)
Sequence (Q9NUW8 whole entry, looked up): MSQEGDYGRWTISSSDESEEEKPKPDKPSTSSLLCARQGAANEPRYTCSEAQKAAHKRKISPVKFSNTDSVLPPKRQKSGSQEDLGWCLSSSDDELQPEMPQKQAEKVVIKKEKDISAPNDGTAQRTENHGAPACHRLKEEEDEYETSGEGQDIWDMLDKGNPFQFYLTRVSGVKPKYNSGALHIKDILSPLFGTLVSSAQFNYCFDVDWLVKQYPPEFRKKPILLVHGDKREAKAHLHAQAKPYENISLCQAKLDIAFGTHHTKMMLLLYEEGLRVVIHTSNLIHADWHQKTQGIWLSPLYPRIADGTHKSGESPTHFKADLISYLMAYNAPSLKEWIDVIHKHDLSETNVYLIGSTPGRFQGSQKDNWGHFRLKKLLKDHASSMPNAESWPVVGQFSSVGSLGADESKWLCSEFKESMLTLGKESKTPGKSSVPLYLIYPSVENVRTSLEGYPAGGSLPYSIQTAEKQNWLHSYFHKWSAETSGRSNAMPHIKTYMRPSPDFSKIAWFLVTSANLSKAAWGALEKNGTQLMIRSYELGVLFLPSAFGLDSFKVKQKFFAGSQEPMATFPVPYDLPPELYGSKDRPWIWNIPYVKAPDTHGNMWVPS
Assay: qHTS Assay for Inhibitors of Tyrosyl-DNA Phosphodiesterase (TDP1); also: nearly all actives have a fitted effect of over 40% in size
Conditions: recombinant TDP1, AlphaScreen DNA substrate cleavage; series mostly up to 130 µM; activity change, negative = inhibition: at the top concentration
Summary of the method: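 Tdp1 1 nM final; 15 min RT w/ cpd; substrate 15 nM, 5 min; beads 10 ug/ml, 10 min; AlphaScreen read. Neg ctrl: no enzyme.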
% is scaled to controls: 0 for no effect and ±100 for the full control effect; potency is read from the fitted curve at half-maximal effect.

| Compound | activity change, negative = inhibition | Potency |
| --- | --- | --- |
| Cc1ccc2ccc3c(c2n1)NS(=O)(=O)c1ccccc1-3 | 3.91% (inactive) | – |
| C=CC(COCc1ccccc1)N(Cc1ccccc1)S(=O)(=O)c1ccccc1Br (centres undefined) | -12.1% (inactive) | – |
| O=C1CC(c2ccccc2)CC2=C1C(c1ccco1)n1nc(C(F)(F)F)nc1N2 (centres undefined) | 2.22% (inactive) | – |
| C=CCn1c(CSc2nc3ccccc3s2)nnc1SCC(=O)NCc1ccco1 | – | 50.1 µM (active) |
| CCN(CCCNC(=O)c1ccc(Sc2ccc(C)cc2)c(NC(C)=O)c1)c1cccc(C)c1 | 7.79% (inactive) | – |
| Cc1ccc(CCNC(=O)c2ccc(CS(=O)(=O)Cc3cccc(C)c3)o2)cc1 | 5.2% (inactive) | – |
| CN(CCOc1ccccc1)C(=O)c1cc(-c2ccco2)nc2ccccc12 | -10% (inactive) | – |
| CCN1CCN(C(c2ccc(C)cc2)c2c(O)cc(C)n(Cc3ccco3)c2=O)CC1 (centres undefined) | 5.41% (inactive) | – |
| CCOC(=O)c1ccc(NC(=O)c2c(NCc3cccc(OC)c3)sc3c2CCC3)cc1 | 7.58% (inactive) | – |
| O=C(COc1ccccc1Cl)Nc1ccc2nc(SCC(=O)N3CCCC3)sc2c1 | 3.65% (inactive) | – |
| OCCNc1ncnc2oc(-c3ccco3)c(-c3ccco3)c12 | 0.0157% (inactive) | – |
| COc1cccc(-n2c(N)cc(=O)nc2SCC(=O)Nc2cc(C)on2)c1 | 4.83% (inactive) | – |
| Cn1c(COc2ccccc2C(C)(C)C)nc2ccccc21 | 0% (inactive) | – |
| O=C(CCNC(=O)c1ccccc1)NN=Cc1ccc(Br)o1 | – | 14.1 µM (active) |
| O=C(Cc1ccc([N+](=O)[O-])cc1)N/N=C/c1ccco1 | 0% (inactive) | – |
| Cc1ccnc2nc(C(=O)OCC(=O)N(CC(C)C)CC(C)C)nn12 | 0.595% (inactive) | – |
| CCOC(=O)c1sc2nc(CSc3ccccc3)[nH]c(=O)c2c1C | 3.49% (inactive) | – |
| Cc1ccc(OCc2cc(C(=O)N(C)CCc3ccccc3)no2)cc1C | – | 50.1 µM (active) |
| Cc1ccc(C(=O)COC(=O)C(Cc2c[nH]c3ccccc23)NC(=O)c2ccc(Br)cc2)cc1 (centres undefined) | 0.948% (inactive) | – |
| O=C(O)CCC(=O)N(Cc1ccccc1)Cc1ccccc1 | 2.81% (inactive) | – |
| CCCCCC(=O)Nc1ccc(S(=O)(=O)Nc2ccc(Cl)nn2)cc1 | 3.43% (inactive) | – |
| Cc1ccc(Cn2ncc3c4sc(C)cc4n(C)c3c2=O)c(C)c1 | -17.4% (inactive) | – |
| Oc1ccc(Cl)cc1C1C=C(c2ccc3c(c2)OCO3)NC(c2ccc(F)c(Br)c2)N1 (centres undefined) | 1.96% (inactive) | – |
| COc1ccc(C2Nc3ccccc3C(=O)N2Cc2ccccc2)cc1COc1ccc(C(N)=O)cc1 (centres undefined) | -0.753% (inactive) | – |
| COc1ccc(C2Nc3ccccc3C(=O)N2Cc2ccco2)cc1COc1cccc(NC(C)=O)c1 (centres undefined) | -0.885% (inactive) | – |

| Compound | activity change, negative = inhibition | Potency |
| --- | --- | --- |
| C=C1c2cccc(OC)c2O[C@H](C(=O)OCC)[C@@H]1CCCCCC | – | 35.5 µM (active) |
| CNS(=O)(=O)c1cccc(C(=O)OCC(=O)N2c3ccccc3NC(=O)C2(C)C)c1 | – | 31.6 µM (active) |
| Cc1ccnc2nc(C(=O)Nc3nnc(-c4ccccc4)o3)nn12 | – | 50.1 µM (active) |
| COc1cc(C(=O)NCCc2csc3nc(-c4ccccc4C)nn23)cc(OC)c1OC | 8.88% (inactive) | – |
| NC(=O)CSc1nnc(NC(=O)c2ccc3ccccc3c2)s1 | -9.3% (inactive) | – |
| COC(=O)c1ccc(NC(=O)c2cnn(-c3ccc(Cl)cc3)c2C2CCN(C(=O)OC(C)(C)C)CC2)cc1 | -1.06% (inactive) | – |
| Cc1ccc(Cl)cc1NC(=O)C(C)n1nnc2sc(-c3ccccc3)cc2c1=O (centres undefined) | 2.33% (inactive) | – |
| Cc1ccc2nc(-c3ccc(O)cc3)c(Nc3ccc4c(c3)OCO4)n2c1 | 6.98% (inactive) | – |
| CO/N=C(\C(=O)N[C@@H]1C(=O)N2C(C(=O)O)=C(COC(C)=O)CS[C@H]12)c1csc(N)n1 (stereo in doubt) | – | inactive and 10 µM (active) and 20 µM (active) |
| COc1ccc(C2Nc3ccc(NC(=O)COC(C)=O)cc3C(=O)N2Cc2ccccc2)cc1COc1ccc(NC(C)=O)cc1 (centres undefined) | -3.82% (inactive) | – |
| COc1ccc(CCn2c3c(c(=O)[nH]c2=S)CN(C(C)C)CN3)cc1OC | 1.97% (inactive) | – |
| Cc1cc(NC(=O)CSc2nc(=O)cc(N)n2-c2ccc(F)cc2)no1 | – | 100 µM (active) |
| CCc1cccc(C)c1N(C(=O)Cn1c(CO)nc2ccccc21)C(C)COC (centres undefined) | 4.37% (inactive) | – |
| Cc1nnc(SCC(=O)Nc2ccc(S(=O)(=O)Nc3ccc(Cl)nn3)cc2)s1 | – | 39.8 µM (active) |
| COc1ccc(C2Nc3ccccc3C(=O)N2Cc2ccc(Cl)cc2)cc1COc1ccc(NC(C)=O)cc1 (centres undefined) | -0.0444% (inactive) | – |
| O=C1CCc2cc(S(=O)(=O)Nc3cccc(Oc4ccccc4)c3)ccc2N1 | 2.51% (inactive) | – |
| O=C(CCc1ccccc1)NCCc1cccs1 | 6.33% (inactive) | – |
| Cc1cc(C(=O)OCC(=O)N2c3ccccc3NC(=O)C2(C)C)c(C)n1-c1ccccc1 | 10.8% (inactive) | – |
| CC(=O)NCc1ccc(-c2csc(NC(=O)CCCc3nc4ccccc4c(=O)[nH]3)n2)cc1 | 2.93% (inactive) | – |
| N#Cc1ccc(OC2=NS(=O)(=O)c3ccccc32)cc1 | -0.673% (inactive) | – |
| COc1ccc(-c2cn3nc(N4CCCC(C(=O)NCCCOC(C)C)C4)sc3n2)cc1 (centres undefined) | 6.21% (inactive) | – |
| CCc1ccc(CNC(=O)CCc2nc(-c3cccs3)no2)cc1 | 1.31% (inactive) | – |
| Cc1cccc(N2CCN(S(=O)(=O)c3ccc(-c4cc(C)no4)s3)CC2C)c1 (centres undefined) | 0.315% (inactive) | – |
| Cc1ccc(C(=O)O)cc1-c1ccc(/C=C2\SC(=O)N(CC(=O)Nc3ccc4c(c3)OCO4)C2=O)o1 | – | 10 µM (active) |
| CCc1ccc(OCCCn2c(CCCNC(=O)C3CCCCC3)nc3ccccc32)cc1 | 1.74% (inactive) | – |

| Compound | activity change, negative = inhibition | Potency |
| --- | --- | --- |
| Oc1ccc(Cl)cc1C1C=C(c2ccc3c(c2)OCO3)NC(c2c(F)cccc2Cl)N1 (centres undefined) | 3.95% (inactive) | – |
| Cc1cccc(N2CCN(C(=O)c3cccc(S(=O)(=O)N4CCc5ccccc5C4)c3)CC2C)c1 (centres undefined) | 0% (inactive) | – |
| CCOC(=O)C1=C(C)c2ccccc2OC1C(=O)OCC (centres undefined) | – | inactive |
| Cc1cc2c(s1)c1cnn(Cc3c(F)cccc3Cl)c(=O)c1n2C | 0.134% (inactive) | – |
| COc1cccc(NC(=O)c2ccc3nc(CCc4ccccc4)oc3c2)c1 | 4.14% (inactive) | – |
| Cc1csc(NC(=O)CSc2nc(=O)cc(N)n2-c2ccc(F)cc2)n1 | 0.637% (inactive) | – |
| CO[C@@]12[C@@H](COC(N)=O)C3=C(C(=O)C(C)=C(N)C3=O)N1C[C@@H]1N[C@@H]12 | – | 35.5 µM (active) |
| CC(C)NC(=O)C(=O)N/N=C/c1ccco1 | -10.5% (inactive) | – |
| C=CCCN(C(Cc1ccccc1)C(=O)OC)S(=O)(=O)c1cc(Br)ccc1Br (centres undefined) | -9.71% (inactive) | – |
| C=Cc1ccc(C(=O)N2CCCC(CCC(=O)N3CCN(c4ccccn4)CC3)C2)cc1 (centres undefined) | – | 1.26 µM (active) |
| O=C1CSc2ccc(C(=O)NCc3ccccn3)cc2N1 | 0.216% (inactive) | – |
| CC(=O)c1sc2nc(SCC(=O)N3CCCCC3)[nH]c(=O)c2c1C | -13% (inactive) | – |
| O=C(CSc1nc2ccc(Nc3nc(N4CCOCC4)nc(N4CCOCC4)n3)cc2s1)NCc1ccco1 | 7.41% (inactive) | – |
| Cc1ccc(-c2nn3c(=O)cc(CN4CCN(C(=O)Nc5cccc(C(F)(F)F)c5)CC4)nc3s2)cc1 | 8.11% (inactive) | – |
| Cc1cc(CN(C)C(=O)c2cc(COc3ccc(C)c(C)c3)on2)n[nH]1 | 4.51% (inactive) | – |
| Cc1ccc(Nc2nc(N3CCOCC3)nc(N3CCOCC3)n2)cc1Cl | – | 22.4 µM (active) |
| O=C(CNC(=O)c1ccccc1)OC(C(=O)Nc1cc([N+](=O)[O-])ccc1F)c1ccccc1 (centres undefined) | -0.0203% (inactive) | – |
| CC(=O)NS(=O)(=O)c1ccc(NC(=O)C2C3C=CC(C3)C2C(=O)O)cc1 (centres undefined) | – | 79.4 µM (active) |
| CC(O)c1nc2ccccc2n1Cc1ccc([N+](=O)[O-])cc1 (centres undefined) | 0% (inactive) | – |
| Cn1cccc1/C=C1\SC(=O)N(CC(=O)Nc2ccc(F)cc2)C1=O | 5.97% (inactive) | – |
| CCOC(=O)c1scc(-c2ccccc2)c1S(=O)(=O)Nc1ccccc1F | 1.95% (inactive) | – |
| COc1ccc(CCc2nc(-c3cccs3)no2)cc1 | – | 89.1 µM (active) |
| CCc1ccccc1NC(=O)c1ccc2nc(CCc3ccccc3)oc2c1 | -6.51% (inactive) | – |
| O=C1N/C(=C/c2cccn2-c2ccccc2)C(=O)N1c1cccc(Cl)c1 | 2.82% (inactive) | – |
| COc1ccc(-c2nc3sc(CCNC(=O)C(C)(C)C)c(C)n3n2)cc1 | 2.6% (inactive) | – |

| Compound | activity change, negative = inhibition | Potency |
| --- | --- | --- |
| COc1ccc(C(=O)Nc2cccc(C(=O)OCc3cc(=O)n4c5c(sc4n3)CCCC5)c2)cc1 | 1.25% (inactive) | – |
| COc1ccc(NC(=O)CSc2nc3ccccc3[nH]2)cc1 | 1.95% (inactive) | – |
| CCOC(=O)c1ccccc1NC(=O)CSc1nc2ccccc2c(=O)[nH]1 | 5.13% (inactive) | – |
| COc1cccc(NC(=O)C(=O)NCC(c2ccc3c(c2)OCO3)N2CCN(C)CC2)c1 (centres undefined) | 4.4% (inactive) | – |
| CN(C)S(=O)(=O)c1cccc(-c2nn(-c3ccccc3)cc2/C=C2\SC(=S)N(CC(=O)O)C2=O)c1 | 0% (inactive) | – |
| CCc1nc(-c2cc(S(=O)(=O)N3CCN(c4ccc(OC)cc4)CC3)ccc2OC)no1 | 0% (inactive) | – |
| CCOCN(C(=O)Cn1c(C(C)O)nc2ccccc21)c1c(C)cccc1CC (centres undefined) | – | 89.1 µM (active) |
| Cc1cc(=O)oc2cc(OC(C)C(=O)NCCc3ccc(S(N)(=O)=O)cc3)ccc12 (centres undefined) | 3.75% (inactive) | – |
| Cc1cc(/C=C2\SC(=Nc3ccc(N4CCOCC4)cc3)N(C)C2=O)c(C)n1-c1cccnc1 | 5.26% (inactive) | – |
| Cc1cccc(N2CCN(C(=O)c3ccc4c(c3)CCN4S(=O)(=O)c3ccccc3)CC2)c1C | 6.98% (inactive) | – |
| O=S(=O)(c1cccc(C(F)(F)F)c1)N1CCN(c2nc(-c3cccs3)nc3ccccc23)CC1 | -0.0669% (inactive) | – |
| Cc1ccc(-c2nnc3ccc(SCC(N)=O)nn23)cc1 | 3.35% (inactive) | – |
| Cc1ccc(Nc2nc(N)nc(CN3CCN(Cc4ccccc4)CC3)n2)cc1Cl | 6.79% (inactive) | – |
| CCOC(=O)c1ccc(NC(=O)CC2C(=O)N(c3ccccc3)C(=O)N2Cc2cccs2)cc1 (centres undefined) | 8.97% (inactive) | – |
| Cc1ccc(C(=O)NC2CCN(C#N)CC2)cc1 | 1.25% (inactive) | – |
| O=c1nc(N/N=C/c2ccco2)cn[nH]1 | – | 31.6 µM (active) |
| COc1ccc(CCNc2ncnc3c2cnn3-c2ccc(C)cc2)cc1 | 2.6% (inactive) | – |
| CC1(C)CCc2cc(S(=O)(=O)N3CCN(c4nc(-c5cccs5)nc5ccccc45)CC3)ccc2O1 | 1.18% (inactive) | – |
| Cc1cc(=O)oc2cc(OC(C)C(=O)Nc3ccc(N4CCOCC4)cc3)ccc12 (centres undefined) | 2.14% (inactive) | – |
| Cc1cc(C)cc(C(=O)NC2C(=O)N3C(C(=O)O)=C(CSc4nnc(C)s4)CSC23)c1 (centres undefined) | -8.05% (inactive) | – |
| CN(C)c1ccc(C(CNS(=O)(=O)c2cc(F)ccc2F)N2CCOCC2)cc1 (centres undefined) | 8.75% (inactive) | – |
| CC(C)c1ccc(NC(=O)C2CCN(c3nc(-c4ccc(C(C)C)cc4)no3)CC2)cc1 | 8.11% (inactive) | – |
| O=S(=O)(c1ccc2c(c1)OCCCO2)N1CCN(S(=O)(=O)c2c(F)cccc2F)CC1 | -2.34% (inactive) | – |
| O=S1(=O)N=C(Oc2cccc(Br)c2)c2ccccc21 | 1.26% (inactive) | – |
